Assay results from the supplement of paper PMC3334620.
Whole data set: some 33,000 sequences, median “E-score (-0.5 to 0.5)” near -8e-05, cut for the highest 2% near 0.23. Only a selection was taken, and the highest values are over-represented in it overall.

Each sequence was assayed against T1, Nrg2 (UniProt P38082) (assay: PBM E-score (8-mer binding enrichment) (E-score (-0.5 to 0.5)); higher = stronger / more preferred TF binding). Conditions: protein concentration: 100 nM; construct: GST-full length.
T1 sequence: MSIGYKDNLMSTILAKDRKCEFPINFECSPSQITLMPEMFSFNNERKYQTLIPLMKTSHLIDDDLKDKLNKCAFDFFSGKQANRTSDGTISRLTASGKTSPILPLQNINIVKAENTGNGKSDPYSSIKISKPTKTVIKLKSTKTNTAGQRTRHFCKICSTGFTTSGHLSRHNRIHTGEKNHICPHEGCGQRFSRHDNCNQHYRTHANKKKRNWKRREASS
Procedure: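 Universal 'all 10-mer' protein binding microarrays (Agilent AMADID 015681) probed with GST-tagged S. cerevisiae TFs (full-length or DBD) made by in vitro transcription/translation (PURExpress), about 100-200 nM. Bound TF was detected with fluorescent anti-GST. Each ungapped 8-mer (which stands for itself and its reverse complement) is scored by the PBM enrichment score (E-score), a modified Wilcoxon-Mann-Whitney statistic from -0.5 to +0.5, computed with the Universal PBM Analysis Suite. Scale: above 0.35 generally sequence-specific binding.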
With CGCGACCA the “PBM E-score” value was 0.23. With CAGGGTAA the “PBM E-score” value was 0.215. For GAAATATA, the “PBM E-score” value was 0.256. CTCACAAC was tested, and the “PBM E-score” value was 0.206. With GGAACGCA the “PBM E-score” value was 0.0954. With ACCCCTGG the “PBM E-score” value was 0.0828. For AAATTGGG, the “PBM E-score” value was 0.0734. CGCAAAAA was tested, and the “PBM E-score” value was 0.141. With AGTCCATA the “PBM E-score” value was 0.0684. GCTAACAA was tested, and the “PBM E-score” value was -0.0183. In the case of CGCTTACG, the “PBM E-score” value is reported as -0.284. GACTAGGA was tested, and the “PBM E-score” value was -0.0424. For AGGGACAT, the “PBM E-score” value was 0.301. CCAACGGA was tested, and the “PBM E-score” value was -0.031. With ACCCGCCG the “PBM E-score” value was 0.201. ACGGCGCG was tested, and the “PBM E-score” value was 0.214. With ATGAGCTA the “PBM E-score” value was 0.069. In the case of AGATCAAA, the “PBM E-score” value is reported as 0.0337. With TAATAATA the “PBM E-score” value was 0.0963. In the case of ATCGCGAG, the “PBM E-score” value is reported as 0.175. With AAATGCGC the “PBM E-score” value was 0.272. With CTTGCAAG the “PBM E-score” value was 0.181. With CAAGGGAG the “PBM E-score” value was -0.0764. With CGGCTTGC the “PBM E-score” value was 0.237. ACCTGGAA was tested, and the “PBM E-score” value was 0.203. In the case of GAGACGGC, the “PBM E-score” value is reported as -0.0458. GAATATGA was tested, and the “PBM E-score” value was -0.0524. For CCCAGTCG, the “PBM E-score” value was -0.143. In the case of GCGGATAC, the “PBM E-score” value is reported as 0.0466. With GACAATAA the “PBM E-score” value was 0.218. With TATAAAAA the “PBM E-score” value was 0.164. In the case of AACGATGA, the “PBM E-score” value is reported as 0.0545. With CGAGCCCC the “PBM E-score” value was -0.154. With CTCGATTC the “PBM E-score” value was 0.15. With ACAACCAC the “PBM E-score” value was -0.0501. With AGGGGGCC the “PBM E-score” value was -0.189. For ATGCGACA, the “PBM E-score” value was 0.0603. For ACTACAGC, the “PBM E-score” value was -0.271. With AATTGCTC the “PBM E-score” value was -0.145. In the case of CAGAGACG, the “PBM E-score” value is reported as 0.0459. For AGGGTCAG, the “PBM E-score” value was -0.102. With ATCCCTCG the “PBM E-score” value was 0.0848. With ATATCGCG the “PBM E-score” value was 0.331. GGGCGACA was tested, and the “PBM E-score” value was -0.132. For TAGAGCGA, the “PBM E-score” value was -0.079. With GGAGTGAC the “PBM E-score” value was 0.102. CGCGCAGA was tested, and the “PBM E-score” value was 0.232. In the case of TCACTACA, the “PBM E-score” value is reported as 0.24. In the case of GTCTTTTA, the “PBM E-score” value is reported as -0.195. For CGCGCGGC, the “PBM E-score” value was 0.296. For CTAGTTGA, the “PBM E-score” value was 0.128. In the case of CCCATGGG, the “PBM E-score” value is reported as 0.323. AACGAAAG was tested, and the “PBM E-score” value was -0.0319. For AGGGGTCC, the “PBM E-score” value was 0.316. For ACTCAGGC, the “PBM E-score” value was 0.00622. In the case of ATGTATTA, the “PBM E-score” value is reported as -0.041. In the case of GGATAAAC, the “PBM E-score” value is reported as 0.133. With CACCCGGG the “PBM E-score” value was -0.0923. In the case of GAAATGAC, the “PBM E-score” value is reported as 0.249. For ACCAGAAA, the “PBM E-score” value was 0.041. In the case of CAGCAACG, the “PBM E-score” value is reported as 0.251. In the case of AGACCCTC, the “PBM E-score” value is reported as 0.0175. For ACCCGCTG, the “PBM E-score” value was -0.133. GGGGTCCA was tested, and the “PBM E-score” value was 0.27. In the case of CATAAATA, the “PBM E-score” value is reported as 0.046. In the case of AGACCCAC, the “PBM E-score” value is reported as 0.0598. In the case of CGGGTCAA, the “PBM E-score” value is reported as -0.0478. ACCAACAT was tested, and the “PBM E-score” value was 0.0787. GTCCCAGA was tested, and the “PBM E-score” value was -0.19. TCAAATGA was tested, and the “PBM E-score” value was -0.0989. In the case of GGAATAAC, the “PBM E-score” value is reported as 0.132. With ACAAGCGC the “PBM E-score” value was 0.0708. For TAGATACA, the “PBM E-score” value was 0.0563. CGGAACAC was tested, and the “PBM E-score” value was 0.264. In the case of AAAATTCA, the “PBM E-score” value is reported as 0.199. In the case of GTTAACAA, the “PBM E-score” value is reported as 0.254. With CGCCCGCA the “PBM E-score” value was 0.229. With AGGCTGAA the “PBM E-score” value was -0.0879. For ATGGGTGC, the “PBM E-score” value was -0.0107. For CACCTCAG, the “PBM E-score” value was -0.11. With GATCTCAA the “PBM E-score” value was 0.115. With CTACTGAA the “PBM E-score” value was 0.029. ATCTATGC was tested, and the “PBM E-score” value was 0.117. With ACAGACAC the “PBM E-score” value was -0.0421. For ATTAAAAG, the “PBM E-score” value was 0.103. With ACTACTAA the “PBM E-score” value was -0.00741. With AAAACTAT the “PBM E-score” value was 0.0045. For GGTAGACC, the “PBM E-score” value was -0.00427. With CTGAGACA the “PBM E-score” value was 0.0347. For CGGGGCCC, the “PBM E-score” value was 0.221. With AGTAGTAT the “PBM E-score” value was 0.114. With CACATAAG the “PBM E-score” value was 0.0356. For GTAAATCA, the “PBM E-score” value was 0.24. In the case of AAGGGTTG, the “PBM E-score” value is reported as 0.167. In the case of ATACTAAA, the “PBM E-score” value is reported as 0.234. AACCCCGG was tested, and the “PBM E-score” value was 0.0231. AATTGCAA was tested, and the “PBM E-score” value was 0.0259. With CAGGGACA the “PBM E-score” value was 0.371. With AAAATGCG the “PBM E-score” value was 0.0104. AATGAAGT was tested, and the “PBM E-score” value was 0.23. With AAGCTGAG the “PBM E-score” value was -0.00374. GTCACGTA was tested, and the “PBM E-score” value was -0.249. In the case of ATCATTAA, the “PBM E-score” value is reported as 0.171. For GATCTTCA, the “PBM E-score” value was 0.0364. CCTCTAGC was tested, and the “PBM E-score” value was -0.0815. CCTCGAGC was tested, and the “PBM E-score” value was 0.267. For CTGGACCC, the “PBM E-score” value was 0.275. In the case of CATTTCGC, the “PBM E-score” value is reported as 0.184. ATTGATTC was tested, and the “PBM E-score” value was 0.244. For GGATAACC, the “PBM E-score” value was -0.141. TTAACAAA was tested, and the “PBM E-score” value was 0.094. With CCCTGGAC the “PBM E-score” value was 0.295. In the case of ATTAATGC, the “PBM E-score” value is reported as 0.0582. For GTGGTCCA, the “PBM E-score” value was 0.0422. ATATACAC was tested, and the “PBM E-score” value was 0.081. In the case of AAGACCGA, the “PBM E-score” value is reported as -0.018. With ACAGCGGG the “PBM E-score” value was -0.0296. For ACGGTTAG, the “PBM E-score” value was -0.312. For CCCCTGTC, the “PBM E-score” value was -0.151. In the case of TATCCGGA, the “PBM E-score” value is reported as 0.112. For GACAGCGA, the “PBM E-score” value was -0.131. TGACGGAA was tested, and the “PBM E-score” value was -0.00402. With GCCCCCTA the “PBM E-score” value was -0.212. For AGACCCTA, the “PBM E-score” value was 0.148. In the case of AGCAATAT, the “PBM E-score” value is reported as 0.0474. In the case of AACGGCGA, the “PBM E-score” value is reported as 0.303. For ACTAGGGC, the “PBM E-score” value was -0.0479. With TGATAGCA the “PBM E-score” value was 0.14. With GAGGGCAC the “PBM E-score” value was -0.111. AGCCGAAG was tested, and the “PBM E-score” value was -0.104. In the case of ATATAGTC, the “PBM E-score” value is reported as 0.196. CGCGTTTA was tested, and the “PBM E-score” value was 0.0535. With AAAGTTGC the “PBM E-score” value was 0.0327. With ATCATAGA the “PBM E-score” value was 0.238. TAGTATGA was tested, and the “PBM E-score” value was 0.26. In the case of AGCGGTAG, the “PBM E-score” value is reported as -0.196. AGCTAGCC was tested, and the “PBM E-score” value was -0.0348. For AACTAAAA, the “PBM E-score” value was 0.0978. With ACCAGAAC the “PBM E-score” value was 0.238. In the case of CATCAGGG, the “PBM E-score” value is reported as 0.229. With TATCGCGA the “PBM E-score” value was 0.252. For AACAGTGA, the “PBM E-score” value was -0.0365. With AACAAATA the “PBM E-score” value was 0.247. For GTCAAACA, the “PBM E-score” value was -0.117. For TATACAAA, the “PBM E-score” value was 0.148. CCCACAAG was tested, and the “PBM E-score” value was -0.0136. TTATTCAA was tested, and the “PBM E-score” value was 0.029. With CAGGGCGG the “PBM E-score” value was -0.0602. With CTGGTGCC the “PBM E-score” value was -0.212. With TCATAAAA the “PBM E-score” value was -0.032. In the case of AGCCCTAG, the “PBM E-score” value is reported as -0.16. With CATTGGTA the “PBM E-score” value was 0.0651. In the case of AAAGATAA, the “PBM E-score” value is reported as 0.112. In the case of CAACGCGC, the “PBM E-score” value is reported as 0.215. With AAATATTC the “PBM E-score” value was 0.127. With CAGGGATC the “PBM E-score” value was 0.238. For ATGCGCAA, the “PBM E-score” value was 0.182. GTCACGGA was tested, and the “PBM E-score” value was -0.00114. ATGATGGG was tested, and the “PBM E-score” value was 0.0257. In the case of AGCGTCGA, the “PBM E-score” value is reported as 0.244. AATCGCAT was tested, and the “PBM E-score” value was 0.245. For AGATACTA, the “PBM E-score” value was 0.0761. In the case of GCTCGAGA, the “PBM E-score” value is reported as -0.131. With AACCTGGG the “PBM E-score” value was -0.131. For CACTGAGG, the “PBM E-score” value was -0.124. For ACTCCTCA, the “PBM E-score” value was -0.24. With CAATACAC the “PBM E-score” value was 0.0544. For CACCGCAA, the “PBM E-score” value was 0.233. For AGGGTTCA, the “PBM E-score” value was 0.281. ACTATTAA was tested, and the “PBM E-score” value was 0.175. For CGAAGCGC, the “PBM E-score” value was -0.0339. CCTTCGCC was tested, and the “PBM E-score” value was -0.31.
